Assay [1] in a line: qHTS Assay for Identification of Small Molecule Agonists for NFkB Signaling Pathway. (AID 624478).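 Note: compounds tested together with TNF alpha at its EC50 of 10 pM; 0% is about no effect.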 The essentials:
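ME-180 cervical carcinoma, stable NFkB-RE beta-lactamase reporter; 1000 cells/well, overnight attachment; cpd + TNF alpha 10 pM final, 5 h 37 C; LiveBLAzer 2 h RT; FRET 460/530 nm, ex 405 nm.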
In general terms: In qHTS, concentration-response curves come from the screen itself.

Assay [2] is described as follows: qHTS Assay for Identification of Small Molecule Antagonists for NFkB Signaling Pathway. (AID 624479; calls by dose curve;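 note: pathway stimulated with TNF alpha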; note: potency is the fitted concentration of half-maximal effect).
The nature of assay [3]: Cell Proliferation Assay against the TMD8 Cell Line (AID 651645).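 Note: cells exposed to compound for 48 h before reading.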 The following applies: TMD8 DLBCL cell line proliferation/viability; at 46.1 µM (top of the series) unless noted. An outline of the steps: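 Cell viability of the ABC DLBCL line TMD8 is measured by CellTiter-Glo luminescence following a 48-hour incubation with compound. Percent activity uses DMSO as 100% and 9.2 uM bortezomib (final) as 0%.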

Assay [4] can be described thus: Cell Proliferation Assay against the HBL1 Cell Line (AID 651646).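 Note: cells exposed to compound for 48 h before reading.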 The following applies: HBL1 DLBCL cells; at 46.1 µM (top of the series) unless noted. An outline of the steps:
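500 log-phase HBL1 cells per well in phenol red-free RPMI with 5% FBS were treated with compounds for 48 h at 37 °C, 5% CO2. Viability was read by CellTiter-Glo luminescence, normalized to DMSO (100%) and 9.2 uM bortezomib final (0%).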

A short description of assay [5]: Cell Proliferation Assay against the TMD8 Cell Line (Caspase readout at 16 hrs) (AID 651712). Note: potency is the fitted concentration of half-maximal effect. An outline of the steps:
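TMD8 cells (500/well) in phenol-red-free RPMI with glutamine, 5% FBS, were exposed to compounds for 16 h at 37 °C. Caspase 3/7 activation was read by Caspase-Glo luminescence; percent activity normalised to DMSO (0%) and 9.2 uM bortezomib final (100%).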

Assay [6] is described as follows: Cell Proliferation Assay against the TMD8 Cell Line (Caspase readout at 8 hrs) (AID 651713).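 Note: 0% = DMSO and 100% = 9.2 µM bortezomib caspase signal.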 The essentials: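 Seed log-phase TMD8 cells, add compound by pin tool, incubate 8 h at 37C under 5% CO2, equilibrate to room temperature, add Caspase-Glo, wait 15 min, read luminescence; percent activity uses DMSO and 9.2 uM bortezomib controls.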
Assay [7] addresses Tyrosine-protein kinase Yes (Homo sapiens) (UniProt P07947). Nature of the assay: qHTS for small molecule inhibitors of Yes1 kinase: Primary Screen (AID 686947). Note: nearly all actives have a fitted effect of over 60% in size. Note: potency is the fitted concentration of half-maximal effect. The essentials:
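Yes1 (4 nM) preincubated 20 min with compound, then 60 min room-temperature reaction with 0.1 mM ATP and 0.3 mg/mL poly(E4Y) in pH 7.5 Tris, 10 mM MgCl2. ADP measured by ADP-Glo luminescence, normalised to enzyme/no-enzyme controls.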

Assay [8] in a line: qHTS for small molecule inhibitors of Yes1 kinase: Counter Assay (AID 686950).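 Note: no kinase present so only ADP-Glo detection of a fixed ADP amount is tested; luminescence from ADP-Glo reporting ADP in a fixed ATP and ADP mixture; 0% = DMSO wells with ATP plus ADP and -100% = ATP-only wells without ADP.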 An outline of the steps:
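Enzyme-free ADP-Glo interference check: compounds were preincubated 20 min in buffer, then an ATP/ADP mix (0.08 mM ATP, 0.02 mM ADP final) was added for 60 min at room temperature before two-step ADP-Glo luminescence detection.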

Assay [9] in a line: qHTS assay for small molecule activators of the nuclear factor-kappa B (NF-kB) signaling pathway (AID 651749; active = well fitted activation curve with a large enough effect in the signal ratio; the % refers to the signal ratio; note: % of control where 0% means no effect). The following applies: NF-kB-bla ME-180 cells, beta-lactamase FRET ratio, 16 h; stronger effect = higher value. An outline of the steps: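 Screening used 2,000 ME-180 reporter cells per well exposed to pinned compound (23 nL) or DMSO; after 16 hr at 37C, beta-lactamase expression under NF-kB control was assessed through FRET.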

Assay [10] concerns the target Peroxisome proliferator-activated receptor alpha (Homo sapiens) (UniProt Q07869). Nature of the assay: qHTS assay for small molecule agonists of the peroxisome proliferator-activated receptor alpha (PPARalpha) signaling pathway (AID 651778). Note: % of control where 0% means no effect. The following applies: PathHunter PPARalpha complementation, chemiluminescence, 6 h; stronger effect = higher value. An outline of the steps:
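Cells plated at 2,000/well and held overnight at 37 C, 5% CO2, then compound added by pin tool for 6 hr; after PathHunter detection reagent and 60 min at room temperature, chemiluminescence from enzyme complementation was read.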

The target in assay [11] is Arylsulfatase A (Homo sapiens) (UniProt P15289). In words: qHTS screen for enhancers of Arylsulfatase A (ASA1): LOPAC Validation Assay (AID 720538). Note: 0% is about no effect. The conditions noted are these: outcome: dose series up to 57.5 µM. The essentials: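 Cell-based enhancement test: residual ASA activity in SV40-transformed I179S patient fibroblasts is measured by pNCS turnover (0.5mM final, 14h, room temperature) following 48h compound incubation; higher fluorescence indicates activation.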

Assay [12] can be described thus: qHTS for compounds that reverse cellular toxicity of Amyloid beta (A-beta) peptide in yeast: LOPAC Validation Assay (AID 720559).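 Note: plate controls were DMSO for no effect and equimolar ferric chloride plus clioquinol rescue for full effect.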 An outline of the steps: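 Here, A-beta-toxic yeast grow with test compounds at 30 C for 48 hr before optical density at 600 nm is recorded; data are normalized against DMSO and the FeCl3-clioquinol control.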
Assay [13] is described as follows: qHTS for Activators of Parkin Expression: LOPAC Validation Assay (NLuc Reporter) (AID 720572;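 note: 0% = DMSO and 100% = positive control compound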). An outline of the steps:
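Neuronal line stably carrying a FLuc/NLuc coincidence reporter under the Parkin promoter, seeded 24 h, then dosed in 7-point series for 24 h at 37 C. NLuc luminescence read after FLuc; normalized to DMSO and positive control (100%).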

Results filed as inconclusive are left out. The source made the active and inactive calls. Unless noted, calls come from the whole dose curve; as a rule, active = well fitted curve in the direction sought with a large enough effect; inconclusive = small, poorly fitted or top-dose-only effect, or another doubt; inactive = no such curve, though single readings can be large; an effect the other way counts as inactive or inconclusive.

Sequence of Tyrosine-protein kinase Yes (Homo sapiens) (P07947 whole entry, looked up): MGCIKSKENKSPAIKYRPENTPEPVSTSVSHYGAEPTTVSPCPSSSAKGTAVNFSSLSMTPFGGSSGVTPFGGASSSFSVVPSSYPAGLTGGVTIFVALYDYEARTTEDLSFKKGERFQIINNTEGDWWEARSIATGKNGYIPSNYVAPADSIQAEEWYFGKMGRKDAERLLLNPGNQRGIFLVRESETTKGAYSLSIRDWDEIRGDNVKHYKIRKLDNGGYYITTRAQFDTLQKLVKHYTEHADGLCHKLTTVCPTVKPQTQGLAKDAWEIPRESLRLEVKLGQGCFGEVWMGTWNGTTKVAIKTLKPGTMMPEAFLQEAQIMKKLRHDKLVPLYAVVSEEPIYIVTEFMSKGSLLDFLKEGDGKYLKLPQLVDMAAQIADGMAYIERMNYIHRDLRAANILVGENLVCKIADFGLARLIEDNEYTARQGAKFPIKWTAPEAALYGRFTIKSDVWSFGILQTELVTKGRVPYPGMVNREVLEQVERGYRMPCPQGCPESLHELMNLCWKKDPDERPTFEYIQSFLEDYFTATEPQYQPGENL
Sequence of Arylsulfatase A (Homo sapiens) (P15289 whole entry, looked up): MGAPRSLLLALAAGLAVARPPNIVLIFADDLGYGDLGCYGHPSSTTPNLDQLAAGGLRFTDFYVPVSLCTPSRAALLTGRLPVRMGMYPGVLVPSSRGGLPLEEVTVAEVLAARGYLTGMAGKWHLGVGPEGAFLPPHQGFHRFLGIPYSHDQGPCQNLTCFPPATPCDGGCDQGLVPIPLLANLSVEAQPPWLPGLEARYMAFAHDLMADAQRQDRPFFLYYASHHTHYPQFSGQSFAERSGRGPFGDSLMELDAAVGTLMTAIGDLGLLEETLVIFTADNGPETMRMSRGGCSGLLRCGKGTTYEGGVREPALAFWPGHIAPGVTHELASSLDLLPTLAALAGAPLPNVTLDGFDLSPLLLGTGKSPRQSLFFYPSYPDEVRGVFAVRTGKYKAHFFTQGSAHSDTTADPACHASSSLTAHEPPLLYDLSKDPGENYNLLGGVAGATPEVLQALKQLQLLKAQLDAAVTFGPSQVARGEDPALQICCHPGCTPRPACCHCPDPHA
Sequence of Peroxisome proliferator-activated receptor alpha (Homo sapiens) (Q07869 whole entry, looked up): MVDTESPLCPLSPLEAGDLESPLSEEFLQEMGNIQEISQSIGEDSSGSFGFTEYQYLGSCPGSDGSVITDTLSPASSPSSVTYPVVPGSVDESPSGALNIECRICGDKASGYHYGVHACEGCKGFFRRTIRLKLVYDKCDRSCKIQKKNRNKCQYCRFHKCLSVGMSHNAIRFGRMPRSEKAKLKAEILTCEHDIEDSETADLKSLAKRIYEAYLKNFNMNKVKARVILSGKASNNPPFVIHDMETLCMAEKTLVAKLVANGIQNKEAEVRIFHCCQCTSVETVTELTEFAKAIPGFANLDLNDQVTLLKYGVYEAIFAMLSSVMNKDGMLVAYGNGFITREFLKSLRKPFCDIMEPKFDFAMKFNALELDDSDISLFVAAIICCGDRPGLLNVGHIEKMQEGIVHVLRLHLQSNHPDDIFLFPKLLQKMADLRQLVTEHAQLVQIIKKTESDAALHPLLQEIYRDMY

Consider `COc1cc2nccc(Oc3ccc(NC(=O)NC4CC4)c(Cl)c3)c2cc1C(N)=O`, for which the compound was called inactive in [1] and in [8]. Further, the figures for the Potency in assay [2] and in assay [7] were 18.8 µM (active) and 3.45 µM (active), respectively. Also, in [3], the viability (% of control) was determined as 30.4%. Besides, in [4], the viability, percent of control is 83.1%. The Potency result in assay [5] and in [6] was “inactive” in each case.

For the compound `C[C@]12CCC(=O)C=C1CC[C@@H]1[C@@H]2[C@@H](O)C[C@@]2(C)[C@H]1CC[C@]2(O)C(=O)CO`, the outcome in assay [1], in assay [8], in assay [11] and in [12] was inactive. Also, the Potency result in [2], in assay [5], in assay [6], in assay [7] and in assay [13] was “inactive” each time. Moreover, the viability (% of control) in assay [3] worked out at 65.6%. Besides, the viability, percent of control in assay [4] was 39.1%. Also, the activation in [9] is -2.01% (inactive). The max response in [10] is -0.295% (inactive).

Regarding `COc1ccc(CCN2CCN(CCCc3ccccc3)CC2)cc1OC`, the call in assay [1] and in assay [8] was inactive. In addition, the Potency result in [2], in assay [5] and in assay [6] was “inactive” throughout. Further, the viability (% of control) in [3] is 83.9%. For the same compound, the viability, percent of control in assay [4] is 85.9%.

Turning to `CCOc1cc(C(=O)Nc2ccc(Cl)c(-c3nc4ccccc4[nH]3)c2)cc(OCC)c1OCC`, the result in [1] and in assay [8] was inactive. For the same compound, the Potency result in [2], in [5], in assay [6] and in assay [7] was “inactive” throughout. Also, the viability (% of control) in [3] stood at 69.8%. Also, the viability, percent of control in assay [4] was determined as 85.2%.

Consider `CO[C@@H]1[C@H](N(C)C(=O)c2ccccc2)C[C@H]2O[C@]1(C)n1c3ccccc3c3c4c(c5c6ccccc6n2c5c31)C(=O)NC4`, for which the result in assay [1] was inactive. The Potency entry in [2] is “inactive”. Also, the viability (% of control) in assay [3] was found to be 7.74%. The viability, percent of control in [4] worked out at 23%. Also, the Potency in assay [5] was 2.09 µM (active).

In the case of `O=C1CCCC2=C1C(c1[nH]ncc1Cl)N=C(Nc1nc3ccccc3o1)N2` (centres undefined), the outcome in assay [1] and in assay [8] was inactive. In addition, the Potency result in assay [2], in assay [5], in assay [6] and in assay [7] was “inactive” in each case. In addition, in assay [3], the viability (% of control) was 75.7%. The viability, percent of control in assay [4] came out at 71.6%.

As for `Cc1ccc2c(c1)C(=O)[C@@]1(O)CCN(c3ccccc3)C1=N2`, the outcome in [1] and in assay [8] was inactive. The Potency result in assay [2], in assay [5], in assay [6] and in assay [7] was “inactive” throughout. Besides, in assay [3], the viability (% of control) worked out at 77.6%. For the same compound, in assay [4], the viability, percent of control came out at 74.4%.

On to `O=C(C=Cc1ccc(/C=C/C(=O)Nc2ccc(C3=NCCN3)cc2)cc1)Nc1ccc(C2=NCCN2)cc1`, for which the compound was called inactive in assay [1] and in [8]. In addition, the Potency result in [2], in assay [5], in assay [6] and in assay [7] was “inactive” each time. For the same compound, in [3], the viability (% of control) is 92.1%. Besides, in assay [4], the viability, percent of control amounted to 97.4%.

`CS(=O)(=O)c1ccc(C(=O)Nc2ccc(Cl)c(-c3ccccn3)c2)c(Cl)c1`: the outcome in assay [1] and in assay [8] was inactive. Besides, the Potency result in [2], in assay [5], in assay [6] and in assay [7] was “inactive” each time. Besides, the viability (% of control) in [3] amounted to 93.4%. Also, the viability, percent of control in assay [4] was 99.4%.

On to `OC(CN1CCC(Cc2ccc(F)cc2)CC1)c1ccc(Cl)cc1` (centres undefined), for which the compound was classed as inactive in assay [1], in assay [8], in [11] and in [12]. Moreover, the Potency result in [2], in [5], in assay [6], in [7] and in assay [13] was “inactive” in each case. Further, the viability (% of control) in assay [3] came out at 74%. For the same compound, the viability, percent of control in assay [4] was found to be 66.4%.

For the origin of these results see PubChem BioAssay (NCATS).
